Compound activity from PubChem BioAssay.
POLH inh: qHTS for Inhibitors of Polymerase Eta; recombinant Pol eta, fluorescent DNA replication assay; Potency, µM (doses to about 114 µM), without a hit: at the highest dose activity change, negative = inhibition, most hits filed as inhibitors; 1.2% of 390,000 active; AID 588591, 2011; note: potency is the fitted concentration of half-maximal effect; % is set by controls: 0 for no effect and ±100 for the full control effect
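Pol eta (10 nM) was preincubated with compounds for 15 min at room temperature, after which fluorescent replication substrate (50 nM final) was added to start the reaction. Fluorescence was read kinetically at 0 and 10 min.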
POLB inh: qHTS Assay for Inhibitors of DNA Polymerase Beta. P06746. Pol beta primer extension/strand displacement, fluorescence kinetic. Potency, µM (top dose mostly 114 µM), for the others: at the highest dose activity change, negative = inhibition, hits mostly inhibitors. 1.3% of 340,000 active. AID 485314, 2010; note: potency is the fitted concentration of half-maximal effect; % is set by controls: 0 for no effect and ±100 for the full control effect
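Homogeneous kinetic assay of primer extension and strand displacement by 10 nM Pol beta, preincubated 15 min at room temperature with compound before 50 nM substrate (final) was added. Read at 0 and 10 min; four-parameter Hill fit.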
Pol kappa inh: qHTS for Inhibitors of Polymerase Kappa; Potency, µM (top dose mostly 107 µM), for inactives: at the highest dose activity, negative = inhibition, hits mostly inhibitors; 0.53% of 400,000 active; purified Pol kappa, fluorescent DNA synthesis assay, 10 min; note: potency is the fitted concentration of half-maximal effect; % is set by controls: 0 for no effect and ±100 for the full control effect
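Enzyme at 10 nM met test compounds for 15 min at room temperature. Substrate addition (50 nM final) began the reaction, which was monitored by fluorescence at 0 and 10 min.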
PI5P4Ka inh: qHTS for Inhibitors of phosphatidylinositol 5-phosphate 4-kinase (PI5P4K); 1.2% of 330,000 active; PI5P4Kalpha enzyme, ADP-Glo luminescence, 60 min; stronger effect = lower value; max response, %; Phosphatidylinositol 5-phosphate 4-kinase type-2 alpha (Homo sapiens), P48426; AID 652105, 2013; active = max response of -50% or lower; inconclusive = between -30% and -50%; inactive = -30% or higher; note: value at the top dose of about 77 µM; % is set by controls: 0 for no effect and ±100 for the full control effect
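Luminescence from ADP-Glo served as readout of PI5P4Kalpha activity in a qHTS format. Reaction: enzyme, substrate, compound, ATP at 5 microM final, 60 min at RT.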
ALOX12 inh: Primary qHTS assay for inhibitors of human arachidonate 12S-lipoxygenase (ALOX12): Round 2 | purified 12hLO, xylenol orange hydroperoxide absorbance | Polyunsaturated fatty acid lipoxygenase ALOX12 (Homo sapiens), P18054 | Potency, µM (doses to about 108 µM), inactives show top-dose activity change, negative = inhibition, actives largely listed as inhibitors | 1.1% of 580,000 active | AID 1671190, 2021; note: potency is the fitted concentration of half-maximal effect; % is set by controls: 0 for no effect and ±100 for the full control effect
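Purified human 12hLO (150 nM final) in 25 mM Hepes, 0.01% Triton X-100, pH 7.0 was preincubated 15 min at room temperature with compound. Then 40 uM arachidonic acid was added, 30 min. Hydroperoxide was read by Fe-XO absorbance ratio 573/405 nm.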
POLI inh: qHTS for Inhibitors of Polymerase Iota; Pol iota fluorescent replication assay, 10 min; 1% of 390,000 active; Potency, µM (highest dose often 115 µM), for inactives: at the top dose activity, negative = inhibition, usual class: inhibitors; DNA polymerase iota (Homo sapiens), Q9UNA4; note: potency is the fitted concentration of half-maximal effect
Target sequence (Q9UNA4 whole entry, looked up): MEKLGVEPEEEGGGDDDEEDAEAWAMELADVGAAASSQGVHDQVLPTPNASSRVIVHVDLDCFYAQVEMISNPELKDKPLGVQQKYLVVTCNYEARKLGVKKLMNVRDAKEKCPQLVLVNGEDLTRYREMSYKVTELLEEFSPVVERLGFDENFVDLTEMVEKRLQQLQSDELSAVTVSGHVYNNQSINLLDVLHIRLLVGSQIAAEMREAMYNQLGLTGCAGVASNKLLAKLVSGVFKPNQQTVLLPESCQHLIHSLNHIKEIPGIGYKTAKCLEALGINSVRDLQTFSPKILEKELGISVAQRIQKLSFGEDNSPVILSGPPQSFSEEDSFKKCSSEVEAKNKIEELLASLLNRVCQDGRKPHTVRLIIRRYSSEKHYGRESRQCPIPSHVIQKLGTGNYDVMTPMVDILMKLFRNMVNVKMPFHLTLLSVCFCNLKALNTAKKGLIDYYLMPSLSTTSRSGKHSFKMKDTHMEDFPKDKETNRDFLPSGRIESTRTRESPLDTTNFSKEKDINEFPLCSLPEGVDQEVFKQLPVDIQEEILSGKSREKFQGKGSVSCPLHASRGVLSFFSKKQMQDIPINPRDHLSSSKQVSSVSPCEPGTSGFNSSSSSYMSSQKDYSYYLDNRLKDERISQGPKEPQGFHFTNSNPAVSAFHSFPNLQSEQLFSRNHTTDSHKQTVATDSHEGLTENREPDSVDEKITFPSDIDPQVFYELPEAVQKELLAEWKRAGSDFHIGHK
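Fluorescent replication assay read twice, at 0 min and 10 min after adding 50 nM (final) substrate. Enzyme (10 nM) and compounds were first incubated 15 min at room temperature; enzyme-free buffer wells were negative controls.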
An asterisk follows results filed as active; ? = inconclusive; / = no result shown; [ ] = another dose, or the depositor's remark. Sampled rows, rich in hits. Any-hit rate of the full collection: about 2.9%. Unless noted, calls come from the whole dose curve; as a rule, active = well fitted inhibition curve with a large enough effect; inconclusive = small, poorly fitted or top-dose-only effect, or another doubt; inactive = no such curve, though single readings can be large or run the other way.

SMILES	POLH inh	POLB inh	Pol kappa inh	PI5P4Ka inh	ALOX12 inh	POLI inh
O=C(CSc1nc2c(sc3ccccc32)c(=O)n1CCO)NCc1ccco1	?	45µM*	?	-9	-26%	?
CCCCn1cnc2c1c(=O)n(CC(=O)Nc1ccccc1C(C)C)c(=O)n2CCC	/	/	/	/	6%	/
C[C@@H](NC(=O)C1CC1)c1c(-c2ccc(F)cc2)noc1C(=O)O	/	/	/	/	50µM*	/
Cc1ccc(-n2c(O)c(C=Nc3ccccc3-c3n[nH]c(=S)[nH]c3=O)c3ccccc3c2=O)c(C)c1	?	89µM*	?	-20	16µM*	45µM*
CCOc1ccc(-n2c(C)cc(/C=C3/C(=N)N4C(=NC3=O)SN=C4S(C)(=O)=O)c2C)cc1	40µM*	?	-18%	-64*	35µM*	7%
Cc1ccccc1/C=C/C(=O)NC1CC1	/	/	/	/	9%	/
CC(C)c1nc(C(=O)N(C)C2CCCN(CCCc3ccccc3)C2)cs1 (centres undefined)	/	/	/	/	63%	/
O=c1cc(CSc2nnnn2-c2ccccc2)nc2scc(-c3ccccc3)n12	-14%	25µM*	?	?	0%[57.4 µM]	?
CC(C)=CCC/C(C)=C/CC/C(C)=C/CSc1ccccc1C(=O)O	32µM*	?	/	/	/	25µM*
CCSc1ccccc1C(=O)Nc1ccc([N+](=O)[O-])cc1OC	10%	1%	-12%	2	40µM*	6%
CN(C)c1ccc(/C=N/NC(=S)NCc2ccccc2)cc1	?	19%	-9%	-7	?	-23%
Cc1ccc(-c2cc(C(=O)N3CCCCC3)c3cc(Br)ccc3n2)o1	/	/	/	/	8.9µM*	/
COc1cccc(CNC(=O)Cc2c(C)nc3ccccc3c2C)c1	/	/	/	/	-18%	/
NS(=O)(=O)c1ccc(-c2cccc(/C=C3\SC(=O)NC3=O)c2)cc1	-18%	?	-10%	-56*	-16%	?
CNC(=O)NC(=O)C(C)OC(=O)c1csc(NCc2ccccc2)n1 (centres undefined)	/	/	/	/	-18%	/
O=C(c1cn(-c2ccccc2)nc1-c1cccnc1)N1CCN(c2ccc(F)cc2)CC1	/	/	/	/	18%	/
COc1cc(/C=N/Nc2nc(=O)[nH]nc2C)cc([N+](=O)[O-])c1O	-13%	-14%	0%	-52*	12%	12%
COC(=O)c1n[nH]c([Si](C)(C)C)c1[Si](C)(C)C	/	/	/	/	22%	/
COc1cc(N(C(C)=O)c2ccc(O)cc2)c2ncccc2c1	1%	/	/	-11	-22%	/
CCCCCCCCC=O	/	/	/	/	-7%[176 µM]	/
CSCCC(NC(=O)c1ccc(Cl)cc1)C(=O)OCC(=O)Nc1ccc(C#N)cc1 (centres undefined)	-25%	1%	-12%	2	32µM*	-10%
O=C(Nc1cccc(Cl)c1)c1cnc2c(c1)N([S+](=O)([O-])c1cccnc1)CCC2	/	/	/	/	14%[176 µM]	/
Nc1nnc(CC(=O)N/N=C/c2ccc(-c3ccc(F)cc3)o2)s1	-10%	-15%	-9%	-25	127%	?
CCOc1ccccc1NC(=O)c1ncoc1-c1cccc(OC)c1	/	/	/	/	4%	/
CSc1nsc(SCC(=O)Nc2ccc(F)cc2)n1	6%	2%	-12%	5	-4%	16%
SMILES	POLH inh	POLB inh	Pol kappa inh	PI5P4Ka inh	ALOX12 inh	POLI inh
O=C(Cn1c(=O)n(Cc2ccco2)c(=O)c2c3c(sc21)CCCCC3)c1ccccc1	?	10µM*	-36%	/	?	?
Cc1ccc(COc2ccc3ccccc3c2C=O)cc1	/	/	/	/	2%	/
Cc1cccc(-n2c(O)c(C=Nc3ccccc3-c3n[nH]c(=S)[nH]c3=O)c3ccccc3c2=O)n1	-11%	-1%	-8%	-23	?	7%
COCCCn1c(SCC(=O)OC2CCCCC2)nnc1-c1cccs1	-12%	3%	-20%	/	-4%	100µM*
COc1ccc2c(c1)oc(=O)c1cc(OC)ccc12	-12%	?	-5%	-12	?	-1%
COc1ccc(C2Cn3nnc(C(=O)N4CCN(C(=O)c5cc(F)ccc5Cl)CC4)c3CO2)cc1 (centres undefined)	/	/	/	/	24%	/
COc1ccc(-c2n[nH]c(C(F)(F)F)c2-c2cc3ccccc3o2)c(O)c1	-11%	0%	-3%	/	?	79µM*
COc1ccc(-n2c(=O)c3c4c(sc3n3cnnc23)CCC4)cc1	/	/	/	/	35%	/
COc1ccccc1NC(=O)Nc1ccnn1C1CCN(C(=O)c2cscn2)CC1	-9%	28%	40µM*	-3	1%	32µM*
COC(=O)c1ccccc1NC(=O)c1cc2nc(C3CC3)cc(C(F)(F)F)n2n1	79µM*	50µM*	-22%	/	-21%	?
NC(=S)NN=C1CCCCCCCCCC1	-10%	/	-20%	1	45µM*	15%
O=C1C(C2=NC(C(=O)O)C3C(=O)N(c4ccccc4)C(=O)C23)=C(O)c2ccccc21 (centres undefined)	-2%	1%	-10%	-4	0%	34%
O=C(Nc1nnc(S(=O)(=O)N2CCCCC2)s1)c1cccc(Br)c1	45µM*	-19%	-17%	-8	/	?
CCN(Cc1cccs1)C(=O)NC(C)c1cccc(Br)c1 (centres undefined)	/	/	/	/	20%	/
CN(C)S(=O)(=O)c1cccc(NC(=O)c2ccc(OCc3cn4ccccc4n3)cc2)c1	/	/	/	/	39%	/
Cc1cc2cc(NS(=O)(=O)c3ccc(C)c(C)c3)ccc2[nH]1	/	/	/	/	35µM*	/
O=C(c1cc2ncc(Br)cn2n1)N1CCN(C(=O)c2ccco2)CC1	13µM*	?	-14%	2	/	?
Cc1ccccc1Nc1nnc(SCC(=O)NC(=O)NCc2ccco2)s1	?	?	?	/	-7%	22µM*
O=C1ON=C(c2ccccc2)/C1=C\c1ccco1	-4%	32µM*	-19%	0	6.3µM*	8%
O=C(CSCc1ccc(Cl)cc1)Nc1ccc2c(c1)OCCO2	-11%	2%	-17%	2	-21%	9%
Cc1cccc(CN2CCN(C3CN(Cc4cn(Cc5cccc(C(F)(F)F)c5)nn4)S(=O)(=O)C3)CC2)c1 (centres undefined)	/	/	/	-1	13µM*	/
